BLM helicase inh: qHTS Assay for Inhibitors of Bloom's syndrome helicase (BLM) | recombinant BLM DNA unwinding, fluorescence dequenching | RecQ-like DNA helicase BLM (Homo sapiens), P54132 | 350,000 compounds, 0.2% hits | AID 2528, 2010 | Potency, µM (doses to about 56.1 µM), without a hit: at the top dose activity change, negative = inhibition, actives largely listed as inhibitors;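 note: plate controls were vehicle for no effect and no enzyme for full effect; nearly all actives have a fitted effect of over 35% in size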
APE1 inh: qHTS Assay for Inhibitors of the Human Apurinic/apyrimidinic Endonuclease 1 (APE1); DNA repair nuclease/redox regulator APEX1 (Homo sapiens), P27695; recombinant APE1, TAMRA/BHQ-2 abasic DNA cleavage fluorescence; Potency, µM (doses to about 65.8 µM), for the others: at the highest dose activity change, negative = inhibition, usual class: inhibitors; 350,000 compounds, 0.35% hits;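 note: plate controls were vehicle for no effect and reference inhibitor for full effect; nearly all actives have a fitted effect of over 55% in size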
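0.75 nM APE1 + cpd, 15 min RT; start w/ 50 nM TAMRA/BHQ-2 THF-abasic dsDNA; kinetic fluor 525/598 nm ×3 reads @60 s; Δ(read3−read1); normalized to DMSO and NSC13755 control wells.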
RECQ1 helicase: qHTS Assay for Inhibitors of RecQ-Like Dna Helicase 1 (RECQ1). ATP-dependent DNA helicase Q1 (Homo sapiens), P46063. RECQ1 DNA unwinding, red fluorescence kinetic read. Potency, µM (top dose mostly 57.3 µM), for inactives: top-dose activity, negative = inhibition, hits mostly inhibitors. 240,000 compounds, 0.54% hits;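 note: plate controls were vehicle for no effect and no enzyme for full effect; nearly all actives have a fitted effect of over 30% in size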
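50 nM RECQ1T1 preincubated 15 min with compound in Tris pH 8.0 buffer with MgCl2, DTT, Tween-20 and 2.5 ug/ml poly(dI-dC); started with 200 nM TAMRA/BHQ-2 forked duplex and 2 mM ATP. Unwinding read as fluorescence (525/598 nm), two reads 2 h apart.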
FEN1 inh: qHTS Assay for the Inhibitors of Human Flap endonuclease 1 (FEN1); P39748; Recombinant FEN1 flap cleavage, fluorescence, 15 min; Potency, µM (titrated, usually from 114 µM), inactives show top-dose activity change, negative = inhibition, most hits filed as inhibitors; 390,000 compounds, 0.35% hits; note: nearly all actives have a fitted effect of over 65% in size
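In this screen, 50 nM flap DNA substrate was added to 10 nM FEN1 pretreated with compound for 15 min at room temperature; cleavage was followed with reads at 0 and 15 min, and Hill fitting gave concentration–response parameters.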
TDP1 block: qHTS Assay for Inhibitors of Tyrosyl-DNA Phosphodiesterase (TDP1) | Potency, µM (top dose mostly 130 µM), without a hit: at the highest dose activity change, negative = inhibition, usual class: inhibitors | 350,000 compounds, 0.28% hits | recombinant TDP1, AlphaScreen DNA substrate cleavage; note: nearly all actives have a fitted effect of over 40% in size
Target sequence (Q9NUW8 whole entry, looked up): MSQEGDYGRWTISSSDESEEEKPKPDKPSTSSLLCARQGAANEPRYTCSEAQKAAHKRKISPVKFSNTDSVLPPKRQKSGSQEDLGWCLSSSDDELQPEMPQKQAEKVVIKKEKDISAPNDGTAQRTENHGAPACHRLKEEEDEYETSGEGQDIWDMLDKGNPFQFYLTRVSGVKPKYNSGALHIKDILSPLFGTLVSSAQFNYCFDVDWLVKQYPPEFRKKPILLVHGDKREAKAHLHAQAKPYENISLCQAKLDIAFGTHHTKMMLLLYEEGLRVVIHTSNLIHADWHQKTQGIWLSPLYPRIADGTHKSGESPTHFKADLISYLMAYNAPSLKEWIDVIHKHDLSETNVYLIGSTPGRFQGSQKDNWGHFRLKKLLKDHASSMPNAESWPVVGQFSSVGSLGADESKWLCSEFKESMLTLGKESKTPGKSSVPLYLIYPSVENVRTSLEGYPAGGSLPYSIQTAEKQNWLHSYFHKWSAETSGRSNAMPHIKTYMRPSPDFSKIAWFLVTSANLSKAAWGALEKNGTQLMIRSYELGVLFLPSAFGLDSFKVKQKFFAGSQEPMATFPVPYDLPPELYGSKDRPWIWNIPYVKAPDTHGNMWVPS
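Enzyme-compound mixtures sat 15 min at room temperature, followed by a 5 min reaction with 15 nM final substrate and 10 min with AlphaScreen beads. Recombinant human Tdp1 was used at 1 nM final.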
Starred values were filed as active, the others as inactive; i = inactive; ? = inconclusive; / = no result given; ! = not active in a repeat; [ ] = dose if it differs, or a comment. In the library only some 0.92% were active in any assay of this set; here they are far more common. Calls come from the whole dose curve; as a rule, active = well fitted curve in the direction sought with a large enough effect; inconclusive = small, poorly fitted or top-dose-only effect, or another doubt; inactive = no such curve, though single readings can be large; an effect the other way counts as inactive or inconclusive. Unless noted, % is set by controls: 0 for no effect and ±100 for the full control effect; potency is the fitted concentration of half-maximal effect.

SMILES | BLM helicase inh | APE1 inh | RECQ1 helicase | FEN1 inh | TDP1 block
Cc1ccc(NS(=O)(=O)c2ccc(-c3ccccc3)cc2)cc1C | / | / | / | / | -4%
O=C(NN=C1CCCC1)c1cccc(O)c1 | -3% | 22% | / | 18% | 2%[56.1 µM]
Cc1ccc(N2CC(C(=O)OCC(=O)c3ccc[nH]3)CC2=O)cc1 (configuration not stated) | / | -5% | / | 1% | -8%[0.505 µM]
CC(=O)N[C@@H](CC(=O)O)C(=O)N[C@@H](CCC(=O)O)C(=O)O | -1% | 3.5µM*! | ? | / | 16µM*!
CCCC(=O)N1CCN(c2nc3ccc(Br)cc3s2)CC1 | -2% | 3% | / | 25µM* | 0%
CC1(OC(=O)c2ccc(Cl)nc2)C(=O)C=C2C=C3CCCN3C=C2C1=O (configuration not stated) | -10%[12.4 µM] | ? | ? | ? | 8.9µM*
Cc1noc(C)c1-c1nc(Nc2ccncc2)c2ccccc2n1 | -6% | -8% | -6% | / | 28µM*
CCn1cnc2c(Nc3ccc(CCC(=O)N=C(N)N)cc3)nc(C#N)nc21 | / | / | / | / | 0%
O=C1OC(c2ccccc2)(c2cc(Br)c(O)c(Br)c2)c2ccccc21 (configuration not stated) | / | / | / | -6% | /
Oc1c(Cl)cc(Cl)cc1Sc1cc(Cl)cc(Cl)c1O | ? | 8% | 40µM* | / | 3%
Cc1ccccc1-c1cc(-n2ccnc2)ncn1 | 0% | 2% | 1% | / | 25µM*
CC(C)CC1=NN2C(=N)/C(=C\c3coc4ccccc4c3=O)C(=O)N=C2S1 | -8% | 21% | ? | 32µM* | 1%
O=C(O)CC/C(=C\c1ccc(Cl)c([N+](=O)[O-])c1)c1nc2ccccc2s1 | -8% | 4% | -2% | -8% | -3%
Cc1cc(N/N=C/c2ccc(F)cc2)nc(NCc2ccccc2)n1 | -11% | -6% | -17% | -6% | /
CC(C)(C)n1ncc2c(=O)n(Cc3ccccc3C#N)cnc21 | / | 0% | / | 5% | /
COC(=O)C1=NOC2(C=C(Br)C(OC)=C(Br)C2=O)C1 (configuration not stated) | 1%[12.4 µM] | ? | 10%[11.5 µM] | / | -5%[21 µM]
O=C1CCCC2=C1C1(CCOCC1)N=C(Nc1nc3ccccc3o1)N2 | / | / | / | / | -5%
OCCCNC(=S)Nc1ccc2nccnc2c1 | 1% | 1% | -6% | 40µM* | 4%
Cc1ccc[n+](-c2[nH]c(=O)sc2/C=N/N=C(\[O-])c2cccnc2)c1 | -5% | -3% | / | 15% | 50µM*
Cc1cccc(OCC(=O)OC(C)CN2CCCCC2)c1 (configuration not stated) | 0% | 8% | / | -5% | 35µM*
CC(=O)Nc1ccc(NC(=S)NC(=O)/C=C/c2ccco2)cc1 | -11% | 0% | / | 50µM* | /
C=CCn1c(SCC(=O)Nc2nnc(C)s2)nnc1C1CC1 | -1% | -33% | / | -3% | 28µM*
CCOc1ccc(/C=C2\SC(=S)NC2=O)cc1OC | 3% | 5% | -4% | -1% | 0%
O=C(COC(=O)c1ccc([N+](=O)[O-])o1)Nc1ccc(F)cc1 | / | -44% | / | ? | 2%
NCCCC[C@H](N)C(=O)N[C@@H](CCCN=C(N)N)C(=O)N1CCC[C@H]1C(=O)N1CCC[C@H]1C(=O)NCC(=O)N[C@@H](Cc1ccccc1)C(=O)N[C@@H](CO)C(=O)N1CCC[C@H]1C(=O)N[C@@H](Cc1ccccc1)C(=O)O | 1% | -4% | -9% | / | 6%
SMILES | BLM helicase inh | APE1 inh | RECQ1 helicase | FEN1 inh | TDP1 block
C/C(=N\NC(=O)c1cc2ccccc2cc1O)c1ccccn1 | 0% | -9% | / | 11% | -4%
NC(CSSCC(N)C(=O)O)C(=O)O (configuration not stated) | -7% | -1% | -2% | / | 4%
CCC(NC(=O)C1CCCO1)c1ccccc1 (configuration not stated) | -3% | -3% | / | 0% | 2.2µM*
Nc1c(N=Nc2ccc(-c3ccc(N=Nc4cc(S(=O)(=O)O)c5ccccc5c4N)cc3)cc2)cc(S(=O)(=O)O)c2ccccc12 | 4µM* | 32µM* | 10µM* | / | 20%
CC(C)(C)NC[C@H](O)COc1ccccc1C1CCCC1 | / | -2%[21 µM] | / | / | /
CCCCCCCCCC[n+]1ccc(/C=C/c2c(C)[nH]c3ccccc23)cc1 | / | / | / | 79µM* | /
COc1cc(OC)c2c(O)c3c(c(-c4c5c(c(O)c6c(OC)cc(OC)cc46)CO[C@@H](C)[C@H]5O)c2c1)[C@H](O)[C@H](C)OC3 | ? | ? | 25µM* | ? | 4%
O=C1OCC2OC(O)C(O)C(O)C2OC(=O)c2cc(O)c(O)c(O)c2-c2c(O)c(O)c3oc(=O)c4c(c(O)c(O)c5oc(=O)c2c3c54)-c2c1cc(O)c(O)c2O (configuration not stated) | 0.71µM* | 0.035µM* | 0.4µM* | / | 0.14µM*
CCOc1cc(/C=C2\SC(=O)N(CC(=O)Nc3ccccc3F)C2=O)cc([N+](=O)[O-])c1O | -3% | 6% | -14% | 50µM* | 7%
COc1cc(OC)c(/C=C/c2cc(/C=C/c3c(OC)cc(OC)cc3OC)[n+](C)c3ccccc23)c(OC)c1 | / | / | / | 14µM* | /
COc1ccc(-c2nc3ccccc3c(=O)n2Cc2ccc(CNC(=O)CO)cc2)cc1COc1ccc(NC(C)=O)cc1 | / | / | / | / | 79µM*
COc1cc(C2Nc3cccc4cccc(c34)N2)ccc1OC(C)=O | -3% | -4% | i | 40µM* | -2%
CN(CCC#N)C(=O)COC(=O)c1nn(-c2ccccc2)c(=O)c2ccccc12 | -1% | 0% | 2% | -1% | 5%
CCOc1ccc(C(c2c(O)cc(C)n(Cc3ccco3)c2=O)N2CCN(C)CC2)cc1 (configuration not stated) | -5% | / | / | -12% | 8%
Cc1nc2[nH]c(=S)[nH]c(=O)c2nc1C | / | / | / | 0% | /
CN(C(=O)COc1ccc2ccc(=O)oc2c1)C1CCS(=O)(=O)C1 (configuration not stated) | 1% | 70% | / | 2% | 6%
COc1ccccc1C(=O)n1nc(-c2ccccc2)nc1NCc1ccc(Cl)cc1 | -13% | / | / | -22% | -2%
O=C(COCc1cc(-c2ccc(F)cc2)on1)Nc1cc(Cl)cc(Cl)c1 | -1% | / | / | -4% | 2%
CCCCN(C(=O)c1cccc(S(=O)(=O)N2CCCC2)c1)c1c(N)n(CCC)c(=O)[nH]c1=O | / | 28% | / | -16% | -4%[56.1 µM]
COc1ccc(/C=N/Nc2cc(C)nc3c(C)cccc23)cc1 | 20% | 4% | / | 18µM* | 3%
COc1cc2ccc(=O)oc2c(O)c1O | -3% | ? | -4% | 8.9µM* | -2%
Cc1ccc2c(c1C)NC(C(=O)O)C1CC=CC21 (configuration not stated) | 18µM* | ? | 5µM* | 56µM* | -12%
COc1cc(O)c2c(=O)cc(-c3ccc(OC)c(-c4c(O)cc(O)c5c(=O)cc(-c6ccc(O)cc6)oc45)c3)oc2c1 | 1% | -6% | i | / | 11%[56.1 µM]

Screening results from PubChem.
